HEK293 viab – cell viability loss counter-screen | HEK-293-SNCA-luc viability, GF-AFC fluorescence, 24 h | Potency, µM (titrated, usually from 57.1 µM), without a hit: top-dose activity change, negative = cytotoxicity, usual class: cytotoxic | hit rate 0.12% among 150,000 | AID 1671193;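 also: potency is read from the fitted curve at half-maximal effect; 0% = DMSO-treated cells and -100% = medium-only wells without cells; nearly all actives have a fitted effect of over 30% in size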
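HEK-293-SNCA-luc cells (1500/well) plated 24 h, then exposed 24 h to a dilution series; GF-AFC added 30 min at 37C, fluorescence 405/540 nm; normalised to medium-only and DMSO wells, Hill fit.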
HEK293 tox – cytotoxic compounds in HEK 293 cells; HEK 293 viability, ATP luminescence (CellTiter-Glo), 48-72 h; AID 1345083; hit rate 6.6% among 94,000; Potency, µM (titrated, usually from 115 µM), without a hit: at the top dose activity change, negative = cytotoxicity, most hits filed as inhibitors; also: potency is read from the fitted curve at half-maximal effect; nearly all actives have a fitted effect of over 60% in size
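CellTiter-Glo luminescence (cellular ATP) was read after 48 or 72 hr of compound exposure at 37 degree Celsius. Cells were HEK 293 plated at 250 cells/well.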
NIH3T3 tox – kills NIH 3T3 cells; hit rate 4.3% among 94,000; NIH 3T3 viability, CellTiter-Glo ATP luminescence, 48-72 h; Potency, µM (top dose mostly 96.7 µM), for the others: top-dose activity change, negative = cytotoxicity, usual class: inhibitors; AID 1345082; also: potency is read from the fitted curve at half-maximal effect; nearly all actives have a fitted effect of over 55% in size
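Cells were seeded at 400 per well, treated with pin-transferred compound, and kept 48 or 72 hr at 37 °C before CellTiter-Glo addition and luminescence imaging of cellular ATP.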
FLuc inh – blocks purified firefly luciferase enzyme activity; purified P. pyralis luciferase, luminescence, biochemical; Potency, µM (highest dose often 115 µM), most hits filed as inhibitors; hit rate 2.5% among 76,000; also: potency is read from the fitted curve at half-maximal effect; nearly all actives have a fitted effect of over 65% in size
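FLuc 10nM, D-luciferin 10uM, ATP 10uM, Mg acetate 10mM, Tris acetate pH 7.5, Tween/BSA; cpd qHTS; enzyme added last; CCD luminescence.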
IP6K1 inh – IP6K1 kinase inhibition | Q92551 | IP6K1 kinase, ADP-Glo luminescence, 2 h; stronger effect = lower value | activity change, % (series mostly up to about 58 µM) | hit rate 0.81% among 140,000 | AID 1645851; in the data active = activity change below about -25%
Target sequence (Q92551 whole entry, looked up): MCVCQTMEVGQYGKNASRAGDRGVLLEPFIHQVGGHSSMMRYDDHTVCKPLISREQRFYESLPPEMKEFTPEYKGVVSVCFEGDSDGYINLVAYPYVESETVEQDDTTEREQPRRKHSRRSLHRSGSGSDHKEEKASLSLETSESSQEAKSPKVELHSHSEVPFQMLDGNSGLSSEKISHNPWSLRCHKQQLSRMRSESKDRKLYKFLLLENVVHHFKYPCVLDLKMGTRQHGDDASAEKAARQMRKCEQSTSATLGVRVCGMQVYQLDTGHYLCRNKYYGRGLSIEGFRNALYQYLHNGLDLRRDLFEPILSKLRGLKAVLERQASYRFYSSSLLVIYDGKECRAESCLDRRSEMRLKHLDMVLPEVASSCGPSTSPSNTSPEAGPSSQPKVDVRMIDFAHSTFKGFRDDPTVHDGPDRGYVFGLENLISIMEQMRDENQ
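ADP-Glo luminescence measures ADP made by human IP6K1 during a 2 h RT reaction with ATP/IP6 (mix at 1.3 mM/130 uM); top library doses 57.5 and 19.1 uM final.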
SNCA expr inhib – SNCA gene expression inhibition; hit rate 0.17% among 140,000; Potency, µM (top dose mostly 57.2 µM), for inactives: at the top dose activity change, negative = inhibition, hits mostly inhibitors; HEK-293 SNCA-luciferase knock-in, luminescence, 24 h; AID 1671194;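 also: potency is read from the fitted curve at half-maximal effect; plate controls were DMSO cells for no effect and cell-free wells for full effect; nearly all actives have a fitted effect of over 45% in size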
An asterisk follows results filed as active; i = inactive; ? = inconclusive; / = no result shown; [ ] = remark or other dose. This is a sample that favours compounds with a hit; in the whole collection about 7.3% have one here. Unless noted, calls follow the shape of the dose curve; as a rule, active = well fitted curve in the direction sought with a large enough effect; inconclusive = small, poorly fitted or top-dose-only effect, or another doubt; inactive = no such curve, though single readings can be large; an effect the other way counts as inactive or inconclusive. Unless noted, % is scaled to controls: 0 for no effect and ±100 for the full control effect.

SMILES	HEK293 viab	HEK293 tox	NIH3T3 tox	FLuc inh	IP6K1 inh	SNCA expr inhib
O=C(NCc1cccnc1)c1nc(-c2cccc(F)c2)c2cnccn12	6%	?	-25%	i	4	1%
COc1ccc(-c2cc(N3CCC(NC(=O)c4ccc5cc[nH]c5c4)CC3)n[nH]2)cc1	-13%	?	40µM*	i	24	-26%
Cc1cccc(NC(=O)Nc2ccc(C)n(CC(=O)NCCN3CCCC3)c2=O)c1	-4%	-2%	-13%	i	-7	30%
COc1ccccc1-c1ccc(CN2CCC(NC(=O)Cc3cccc(Cl)c3)C2)cc1 (centres undefined)	2%[12.5 µM]	?	?	/	15	?
COc1ccc(Nc2ccnc(N3CCN([S+](=O)([O-])c4cccs4)CC3)n2)cc1	-5%	?	?	/	-2	11%
Cc1cccc(CN2CCCn3nc(C)c(-c4ccccc4-c4ccccc4)c32)n1	?	?	13µM*	i	3	4.5µM*
O=C(NC[C@H]1Cn2c(-c3ccc4c(c3)OCO4)cnc2CO1)c1ccc2c(c1)OCO2	-27%[87.6 µM]	63µM*	28µM*	?	-11	-8%[87.6 µM]
CNC(=O)c1cc(C2CC2)nc2c1c(C1CCN(C(=O)Cc3ccc(F)cc3)CC1)nn2C	/	?	-10%	/	2	/
O=C(CN1C(=O)COc2ccc(S(=O)(=O)N3CCCCCC3)cc21)Nc1cccc(Cl)c1	?	/	/	/	1	10µM*
COc1ccc(C(CC(=O)N(C)Cc2cnc3ccccn23)c2ccccc2)cc1 (centres undefined)	-9%	?	-20%	i	-3	-10%
COc1cccc(C(=O)NCCC2CCN(C(=O)Nc3cccc(F)c3)CC2)c1	0%	-23%	?	i	-1	80%
Cc1nc(N2CCC(NCCc3cccnc3)CC2)c2ccsc2n1	-9%	?	-21%	i	33	8%
O=C(c1ccsc1)N1CCC2(CC1)NC(=O)N(Cc1ccc(Cl)cc1)C2=O	-1%	?	?	i	-12	?
Cc1nc(-c2cccc(Cl)c2)n(CC(=O)NC(C)CCc2ccccc2)c(=O)c1CCO (centres undefined)	0%	?	?	i	-5	?
CC1CCN(C(=O)C[C@@H]2c3nc(NC(=O)c4ccc(F)cc4)sc3C[C@@H]3[C@](C)(CO)[C@H](O)CC[C@]32C)CC1	-20%	?	79µM*	i	-9	1%
Cc1c(Cl)cccc1NC(=O)c1ncn(-c2ccccc2)n1	0%	/	/	/	19	116%
Cc1nnc2ccc(N3CCC(NC(=O)C(C)C)CC3)nn12	/	1%[172 µM]	-15%[138 µM]	/	6	/
COc1ccc(-c2cc(N3CCCC(NC(=O)c4cccn4C)C3)n[nH]2)cc1 (centres undefined)	-23%	?	?	35µM*	0	109%
COCc1ccc2c(c1)c(OC(C)(C)C(=O)N1CC(O)C1)nn2Cc1ccccc1	-4%[87.6 µM]	?	100µM*	i	-9	-17%[87.6 µM]
CCCN1CCC(N2CCC(C(=O)Nc3cccc(-c4cccc(F)c4)c3)CC2)CC1	-1%	22µM*	25µM*	i	4	-16%
Cc1noc(C)c1-c1cc2cc(C(C)C)oc2c(-c2ccc(CO)cc2)n1	-22%[87.6 µM]	?	?	i	-8	6%[87.6 µM]
Cc1ccc(C2=NC3(CCN(C(=O)c4cc(F)ccc4Cl)CC3)ON2)cc1	-6%	?	?	?	16	95%
O=C1CC2(CCN(Cc3ccccc3)CC2)Oc2ccccc2N1c1ccccc1	-3%	?	-24%	i	-4	-13%
O=C(NCC(F)F)C1CCCN1Cc1ccc(-c2cncnc2)cc1 (centres undefined)	17%	-4%	-12%	/	2	-4%
CCOc1ccccc1C(=O)N1CCN(C(=O)c2nnn3c2COC(c2ccc(Cl)cc2)C3)CC1 (centres undefined)	-9%	32µM*	?	i	0	?

Bioassay records from PubChem.
